Each structure is given as a SMILES string. Calls of active or inactive are those of the source.

Experiment [1] has as its system Plasmodium falciparum Sir2 (PF13_0152, Sir2A). Description: Plasmodium falciparum Sir2A binding compounds – biochemical, small-molecule microarray, 635 nm fluorescence, primary screen (AID 1098).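 Also: score merges spot fluorescence intensity with its signal-to-noise ratio.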 The note with it: fluorescence 635 nm, higher = more signal.
A short description of experiment [2]: probe aDKK1 binding to arrayed compounds – biochemical, biotinylated probe, 635/667 nm fluorescence, primary screen (AID 1099).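 Also: score merges 667nm spot fluorescence with signal to noise across triplicate slides.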 The note with it: small-molecule microarray, higher = more signal.
Experiment [3] is described as follows: probe aCHRDL2 binding to arrayed compounds – biochemical, biotinylated probe, 635/667 nm fluorescence, primary screen (AID 1100). The note with it: small-molecule microarray, higher = more signal.
A short description of experiment [4]: change in splice reporter luminescence, either direction, cell-based, HEK293, spliceosome inhibition project, primary screen (AID 1101).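 Also: HEK293 cells carrying a splicing-competent luciferase reporter gene; test concentration not given here.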 The note with it: HEK293 splicing luciferase reporter, 24 h, higher = more signal, called active from +8 up or from −8 down. (In a reporter assay the amount or activity of a reporter protein is the signal.)
Experiment [5] has as its target Fibroblast growth factor 10 (Homo sapiens) (UniProt O15520). Description: compounds binding fibroblast growth factor 10 – biochemical, small-molecule microarray, 635 nm fluorescence, primary screen (AID 1102). The note with it: FGF10 binding, fluorescence 635 nm, higher = more signal.
For experiment [6], the system named is glycogen synthase kinase-3 (GSK3A per assay name; protocol says GSK3B). Description: compounds binding glycogen synthase kinase-3 – biochemical, small-molecule microarray, 635 nm fluorescence, GSK3A, primary screen (AID 1103). Also: the record names both GSK3A and GSK3B. The note with it: fluorescence 635 nm, higher = more signal.
The target of experiment [7] is Epidermal growth factor receptor (Homo sapiens) (UniProt P00533). As to the kind of experiment: compounds binding epidermal growth factor receptor – biochemical, small-molecule microarray, 635 nm fluorescence, primary screen (AID 1104).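 Also: score merges 667 nm emission intensity with spot signal to noise over triplicate slides.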 The note with it: EGFR binding, higher = more signal.
Epidermal growth factor receptor (Homo sapiens), sequence (P00533 whole entry, looked up): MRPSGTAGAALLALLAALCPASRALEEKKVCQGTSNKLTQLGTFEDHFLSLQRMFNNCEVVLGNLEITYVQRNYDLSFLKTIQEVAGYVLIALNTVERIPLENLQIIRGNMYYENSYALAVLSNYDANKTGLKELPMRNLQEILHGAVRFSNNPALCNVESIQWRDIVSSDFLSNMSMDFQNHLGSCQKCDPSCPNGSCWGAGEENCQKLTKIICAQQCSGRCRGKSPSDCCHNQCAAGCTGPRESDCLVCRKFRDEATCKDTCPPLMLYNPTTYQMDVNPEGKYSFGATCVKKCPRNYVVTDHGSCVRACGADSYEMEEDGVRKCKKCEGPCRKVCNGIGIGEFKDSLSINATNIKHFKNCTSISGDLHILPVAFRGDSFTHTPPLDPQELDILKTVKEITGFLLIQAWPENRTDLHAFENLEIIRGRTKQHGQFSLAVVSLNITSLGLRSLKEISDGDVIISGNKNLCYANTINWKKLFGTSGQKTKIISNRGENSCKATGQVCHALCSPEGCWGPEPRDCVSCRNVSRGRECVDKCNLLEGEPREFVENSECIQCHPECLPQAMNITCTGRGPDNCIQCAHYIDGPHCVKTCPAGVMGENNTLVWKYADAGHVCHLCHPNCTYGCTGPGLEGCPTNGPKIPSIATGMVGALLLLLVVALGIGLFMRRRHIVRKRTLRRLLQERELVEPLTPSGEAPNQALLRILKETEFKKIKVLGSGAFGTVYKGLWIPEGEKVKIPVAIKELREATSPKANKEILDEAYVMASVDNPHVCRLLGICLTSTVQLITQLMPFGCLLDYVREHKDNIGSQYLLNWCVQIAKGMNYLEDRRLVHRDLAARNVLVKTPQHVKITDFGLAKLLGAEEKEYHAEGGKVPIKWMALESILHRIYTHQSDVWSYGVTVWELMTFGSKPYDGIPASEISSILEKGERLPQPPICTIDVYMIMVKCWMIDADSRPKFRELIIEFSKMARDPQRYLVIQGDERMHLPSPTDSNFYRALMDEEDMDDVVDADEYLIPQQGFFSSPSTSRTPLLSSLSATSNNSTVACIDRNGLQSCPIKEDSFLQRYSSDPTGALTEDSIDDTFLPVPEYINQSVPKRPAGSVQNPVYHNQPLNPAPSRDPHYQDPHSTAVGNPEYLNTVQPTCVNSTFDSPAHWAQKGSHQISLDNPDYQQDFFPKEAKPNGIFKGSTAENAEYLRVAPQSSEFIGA
Experiment [8] concerns the target Follistatin-related protein 3 (Homo sapiens) (UniProt O95633). Description: compounds binding follistatin-related protein 3 – biochemical, small-molecule microarray, 635 nm fluorescence, primary screen (AID 1105).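 Also: score merges emission near 667 nm and signal to noise per printed spot across three slides.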 Conditions: FSTL3 binding, higher = more signal.
Experiment [9] deals with Dickkopf-related protein 1 (Homo sapiens) (UniProt O94907). As to the kind of experiment: small molecules binding DKK1 protein – biochemical, small-molecule microarray, 635 nm fluorescence scan, primary screen (AID 1106).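 Also: score merges emission near 667 nm with signal to noise over three replicate slides.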 Conditions: higher = more signal.
Dickkopf-related protein 1 (Homo sapiens), sequence (O94907 whole entry, looked up): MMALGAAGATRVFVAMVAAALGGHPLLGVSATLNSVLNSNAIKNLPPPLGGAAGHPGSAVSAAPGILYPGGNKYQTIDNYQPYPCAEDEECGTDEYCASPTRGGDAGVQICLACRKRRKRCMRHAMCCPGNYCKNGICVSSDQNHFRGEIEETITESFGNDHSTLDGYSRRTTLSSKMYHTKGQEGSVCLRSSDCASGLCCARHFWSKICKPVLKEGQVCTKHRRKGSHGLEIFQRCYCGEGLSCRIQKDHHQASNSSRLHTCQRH
Experiment [10] deals with Inhibin beta A chain (activin A). As to the kind of experiment: small molecules binding activin A – biochemical, small-molecule microarray, 635 nm fluorescence scan, primary screen (AID 1107).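 Also: mouse activin A protein probed at 4.33 µg/mL on printed slides; score merges bound-protein fluorescence near 667 nm with spot signal-to-noise.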 The note with it: INHBA, higher = more signal.
Experiment [11] has as its system Human papillomavirus type 1a protein E7 (residues 44-93). Description: small molecules binding HPV E7 44-93 – biochemical, small-molecule microarray, residues 44-93, 635 nm fluorescence, primary screen (AID 1108).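 Also: E7 fragment applied at 1 µg/mL in TBST for 1 h at 4 C; score combines spot fluorescence with its signal to noise ratio.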 The note with it: fluorescence 635 nm, higher = more signal.
The nature of experiment [12]: hepatitis C replication reporter changes, two-sided – Huh7 cells, luciferase reporter, HCV replication inhibitor project, primary screen (AID 1109).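 Also: huh7 hepatoma cells harbouring a luciferase neomycin HCV replicon reporter; luciferase luminescence as measure of HCV replicon replication; test concentration not given here.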 The note with it: Huh7 HCV replicon luciferase reporter, 48 h; higher = more signal.
The target of experiment [13] is Left-right determination factor 2 (Homo sapiens) (UniProt O00292). Description: small molecules binding LEFTY2 protein – biochemical, small-molecule microarray, 635 nm fluorescence scan, primary screen (AID 1110). The note with it: higher = more signal.
Left-right determination factor 2 (Homo sapiens), sequence (O00292 whole entry, looked up): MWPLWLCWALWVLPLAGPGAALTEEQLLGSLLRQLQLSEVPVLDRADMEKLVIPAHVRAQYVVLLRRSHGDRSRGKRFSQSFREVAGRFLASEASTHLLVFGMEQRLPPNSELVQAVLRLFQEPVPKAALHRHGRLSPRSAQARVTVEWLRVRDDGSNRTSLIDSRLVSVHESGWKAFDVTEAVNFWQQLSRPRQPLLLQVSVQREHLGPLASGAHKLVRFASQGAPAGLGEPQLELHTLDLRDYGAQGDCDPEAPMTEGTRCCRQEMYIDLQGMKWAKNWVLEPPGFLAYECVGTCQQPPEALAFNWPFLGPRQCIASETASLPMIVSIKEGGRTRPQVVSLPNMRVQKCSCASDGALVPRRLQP
Experiment [14] concerns the target Calmodulin-1 (Homo sapiens) (UniProt P0DP23). As to the kind of experiment: small molecules binding calmodulin-1 with EGTA – biochemical, small-molecule microarray, Cy5-labelled CALM1, profiling panel (AID 1111).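 Also: labelled calmodulin applied in Tris saline Tween buffer holding calcium plus EGTA and DTT.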 The note with it: Cy5-CALM1 binding fluorescence, higher = more signal.
For experiment [15] the target is unchanged. As to the kind of experiment: small molecules binding Ca-loaded calmodulin-1 – biochemical, small-molecule microarray, Cy5-labelled CALM1, plus calcium, artefact control for SMM control-protein annotation, profiling panel (AID 1112).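 Also: score merges spot fluorescence with signal to noise from triplicate slides.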 Conditions: Cy5-CALM1 binding fluorescence, higher = more signal.
Experiment [16] can be described thus: probe aWnt5a binding to arrayed compounds – biochemical, biotinylated probe, 635/667 nm fluorescence, primary screen (AID 1113).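 Also: score merges 667 nm fluorescence intensity with signal-to-noise per printed feature.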 Conditions: small-molecule microarray, higher = more signal.
A short description of experiment [17]: probe aShh binding to arrayed compounds – biochemical, biotinylated probe, 635/667 nm fluorescence, primary screen (AID 1114).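 Also: probe is biotin-labelled aShh protein from a stem cell growth factor screen; measures binding of labelled protein to compounds printed on the slide; score merges feature fluorescence at 667 nm with signal-to-noise.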 The note with it: small-molecule microarray, higher = more signal.
Experiment [18] can be described thus: probe aNog binding to arrayed compounds – biochemical, biotinylated probe, 635/667 nm fluorescence, primary screen (AID 1115).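 Also: probe is biotinylated aNog protein used at 0.15 µg/mL for 1 h at 4 C; z-score combines 667 nm fluorescence of each spot with its signal to noise.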 Conditions: small-molecule microarray, higher = more signal.
Experiment [19] has as its target Torsin-1A-interacting protein 1 (Homo sapiens) (UniProt Q5JTV8). Description: compound microarray binding of lysate hLAP1 – cell lysate, small-molecule microarray, COS7 lysate, 635/667 nm fluorescence, primary screen (AID 1116). The note with it: 635 nm fluorescence, higher = more signal.
Experiment [20] addresses Alpha-bungarotoxin (Bungarus multicinctus) (UniProt P60615). Description: compounds binding labelled alpha-BTX control protein – biochemical, small-molecule microarray, Alexa647 label, 635/667 nm fluorescence, artefact control for SMM control protein annotation, profiling panel (AID 1117). The note with it: alpha-BTX-A647 binding fluorescence, higher = more signal.

Torsin-1A-interacting protein 1 (Homo sapiens), sequence (Q5JTV8 whole entry, looked up): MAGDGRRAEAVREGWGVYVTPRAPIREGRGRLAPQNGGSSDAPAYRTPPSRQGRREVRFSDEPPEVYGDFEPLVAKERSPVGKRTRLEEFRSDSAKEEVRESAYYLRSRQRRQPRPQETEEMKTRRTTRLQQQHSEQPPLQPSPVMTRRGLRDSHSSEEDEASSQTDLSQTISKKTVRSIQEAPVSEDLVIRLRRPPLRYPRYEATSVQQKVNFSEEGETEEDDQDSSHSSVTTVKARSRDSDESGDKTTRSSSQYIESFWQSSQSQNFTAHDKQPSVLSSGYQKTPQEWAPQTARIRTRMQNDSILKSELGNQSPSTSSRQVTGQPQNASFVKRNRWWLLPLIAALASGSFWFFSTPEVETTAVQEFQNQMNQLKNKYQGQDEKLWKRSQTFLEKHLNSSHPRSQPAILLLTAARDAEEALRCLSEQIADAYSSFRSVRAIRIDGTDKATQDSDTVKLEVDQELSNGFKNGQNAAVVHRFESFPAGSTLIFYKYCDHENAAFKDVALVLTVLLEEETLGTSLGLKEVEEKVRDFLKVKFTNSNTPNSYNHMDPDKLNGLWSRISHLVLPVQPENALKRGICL
Follistatin-related protein 3 (Homo sapiens), sequence (O95633 whole entry, looked up): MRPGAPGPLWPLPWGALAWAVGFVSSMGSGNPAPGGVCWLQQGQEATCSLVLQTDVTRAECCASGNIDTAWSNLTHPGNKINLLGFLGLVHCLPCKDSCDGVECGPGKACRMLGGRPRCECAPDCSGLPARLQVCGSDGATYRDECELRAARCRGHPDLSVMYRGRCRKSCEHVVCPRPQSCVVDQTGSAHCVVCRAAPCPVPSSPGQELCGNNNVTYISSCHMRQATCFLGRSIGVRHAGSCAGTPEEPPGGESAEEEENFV
Alpha-bungarotoxin (Bungarus multicinctus), sequence (P60615 whole entry, looked up): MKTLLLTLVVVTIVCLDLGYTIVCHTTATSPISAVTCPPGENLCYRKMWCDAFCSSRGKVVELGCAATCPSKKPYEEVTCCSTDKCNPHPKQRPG
Fibroblast growth factor 10 (Homo sapiens), sequence (O15520 whole entry, looked up): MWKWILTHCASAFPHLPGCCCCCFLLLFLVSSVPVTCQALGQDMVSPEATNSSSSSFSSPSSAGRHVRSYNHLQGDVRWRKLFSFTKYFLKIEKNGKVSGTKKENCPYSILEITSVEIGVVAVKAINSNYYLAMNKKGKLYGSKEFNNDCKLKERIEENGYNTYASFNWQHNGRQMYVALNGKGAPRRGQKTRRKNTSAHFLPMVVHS

Consider `[N-]=[N+]=Nc1ccccc1[C@@H]1OC(c2ccc(OCCCO)cc2)=N[C@]1(CCS(=O)(=O)c1ccccc1)C(=O)NCC(O)CO` (stereo not given in full), for which the composite z-score in [1] is 1.73; in experiment [2] it was -0.181; in experiment [3] it was 0.72; in experiment [5], -0.176; in experiment [6] it was 0.434; in experiment [7] it was -0.586. Moreover, the composite z-score is -0.332 in experiment [8]; -0.328 in [9]; 0.693 in experiment [10]; 0.535 in experiment [11]; -0.741 in [13]; 0.867 in [14]. For the same compound, the composite z-score was -0.271 in experiment [15]; -0.0977 in [16]; -0.0011 in experiment [17]; 0.437 in experiment [18]; 2.18 in experiment [19]; 0.534 in experiment [20]. In addition, the values for the z-score in experiment [4] and in experiment [12] were -0.633 (inactive) and -0.485, respectively.

Consider `CCCCCCc1nc(-c2ccc(-c3ccc(Cl)c(Cl)c3)o2)cc2c1[Si](C(C)C)(C(C)C)OC2`, for which the composite z-score is -0.143 in experiment [1]; -0.269 in [2]; 0.207 in experiment [3]; -1.31 in [5]; -1.22 in experiment [6]; -1.01 in experiment [7]. In addition, the composite z-score in [8] was -0.816; in [9] it was -0.793; in experiment [10], 0.522; in experiment [11] it was -0.474; in [13], -0.924; in experiment [14] it was -0.444. The composite z-score in experiment [15] was 0.742; in experiment [16] it was -0.174; in experiment [17], -0.372; in experiment [18] it was -0.278; in experiment [19] it was -0.875; in experiment [20], -0.782. For the same compound, the z-score in [4] was -2.26 (inactive); in experiment [12], -0.967.

As for `CC(=O)c1ccc(C(O)C2C=CC3C(=O)N(c4ccccc4)C(=O)C3N2Nc2ccc(C(C)C)cc2)cc1` (stereo not given), the composite z-score came to 0.696 in [1]; 1.46 in [2]; 0.865 in experiment [3]; 1.01 in [5]; 0.806 in [6]; 0.314 in experiment [7]. In addition, the composite z-score in experiment [8] was 1.25; in experiment [9], -0.0216; in experiment [10] it was 1.05; in [11], 0.637; in [13] it was 0.438; in [14], 0.889. In addition, the composite z-score in experiment [15] is 0.0603; in [16], -0.0519; in [17] it was 0.0278; in [18], 1.7; in experiment [19], 0.415; in experiment [20] it was 0.859. In addition, the figures for the z-score in experiment [4] and in experiment [12] were -0.385 (inactive) and -0.674, respectively.

Consider `CC(C)NC(=O)[C@@]1(C)c2ccccc2C(=O)N(Cc2ccccc2)[C@H]1c1ccc(CO)cc1`, for which the composite z-score in experiment [1] is 1.7; in experiment [2], -0.152; in experiment [3] it was 0.424; in [5] it was -1.2; in [6], -0.0543; in experiment [7], -0.921. The composite z-score in experiment [8] is -0.394; in experiment [9], -0.0744; in experiment [10], -1.14; in [11], 0.864; in experiment [13], -1.47; in [14], -0.155. Further, the composite z-score was -0.672 in experiment [15]; -0.0819 in experiment [16]; -0.209 in [17]; -0.45 in experiment [18]; -0.922 in [19]; 0.386 in experiment [20]. In addition, the z-score was -0.44 (inactive) in [4] and -0.957 in experiment [12].

For the compound `COCCCNC(=O)[C@@]1(CCS(=O)(=O)c2ccccc2)COC(c2ccc(OCCCO)cc2)=N1`, the composite z-score in experiment [1] is 1.37; in experiment [2], 1.56; in experiment [3], 1.47; in experiment [5] it was 0.946; in experiment [6], 0.878; in [7], -0.318. In addition, the composite z-score was -0.0346 in [8]; -0.0211 in [9]; 0.952 in [10]; 0.0612 in experiment [11]; -0.241 in [13]; 2.65 in experiment [14]. In addition, the composite z-score in experiment [15] amounted to 1.26; in [16], 0.0919; in [17], 0.363; in experiment [18] it was 2.04; in experiment [19], 3.1; in experiment [20], 3.34. In addition, the z-score is 0.0749 (inactive) in experiment [4] and -0.46 in experiment [12].

Turning to `CN1C(=O)[C@@H]2[C@@H](CC(COc3ccccc3)=C3[C@@H](CCc4ccccc4)OB(O)C[C@@H]32)C1=O`, the composite z-score in experiment [1] was 1.11; in experiment [2], -0.003; in experiment [3], 0.0414; in experiment [5] it was 0.311; in experiment [6], -0.557; in [7] it was -0.133. In addition, the composite z-score in experiment [8] was 0.128; in experiment [9], 0.109; in [10] it was 0.515; in [11] it was -0.0599; in [13] it was -0.194; in [14], 0.0212. Further, the composite z-score in experiment [15] is 0.662; in [16] it was -0.156; in [17], 0.691; in [18], -0.0172; in [19], 0.0197; in [20], 1.4. The z-score was 0.341 (inactive) in [4] and -0.595 in experiment [12].

Values taken from PubChem BioAssay.
